DUSP3 inh = blocks human VHR1 dual specificity phosphatase | P51452 | recombinant VHR phosphatase, pNPP absorbance | inhibition, % at 13.3 µM | 290,000 compounds, 0.52% hits | AID 1654; in the data active = inhibition above about 50%
Target sequence (P51452 whole entry, looked up): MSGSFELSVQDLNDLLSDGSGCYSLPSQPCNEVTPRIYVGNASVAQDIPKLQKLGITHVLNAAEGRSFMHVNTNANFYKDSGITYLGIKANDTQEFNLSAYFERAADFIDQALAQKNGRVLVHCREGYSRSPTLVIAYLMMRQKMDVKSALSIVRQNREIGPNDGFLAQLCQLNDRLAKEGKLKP
MazEF act = MazEF (E. coli) toxin RNase activation; P0AE70; FAM/BHQ RNA-DNA oligo cleavage fluorescence, 5 h; activation, % at 20 µM; 350,000 compounds, 0.32% hits; AID 504720; in the data active = activation above about 50%
Target sequence (P0AE70 whole entry, looked up): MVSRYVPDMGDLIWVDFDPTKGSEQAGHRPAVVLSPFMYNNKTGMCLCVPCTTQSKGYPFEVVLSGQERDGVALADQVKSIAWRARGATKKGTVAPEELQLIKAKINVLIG
3CLpro inhibitor = SARS-CoV 3CLpro protease inhibition; P0C6X7; recombinant SARS-CoV 3CLpro, quenched FRET peptide cleavage; inhibition, % at 6 µM; 290,000 compounds, 0.14% hits; AID 1706; in the data active = inhibition above about 12%
BH1578 lux ind = quorum light induction in luxS cqsA deficient V. cholerae; 350,000 compounds, 0.16% hits; activation, % at 18.7 µM; AID 588436; V. cholerae BH1578 lux reporter, luminescence, 6 h; in the data active = activation mostly above about 9.7%, no sharp cut-off
BJeLR lethal = kills HRASV12-expressing BJeLR cells. BJeLR (HRASV12) viability, CellTiter-Glo ATP luminescence, 48 h. inhibition, % (no concentration beside the values). 300,000 compounds, 0.17% hits; in the data active = inhibition above about 50%
PfHsp40 yeast = restores yeast growth despite PfHsp40 toxicity | growth rescue, % at 12.5 µM | 340,000 compounds, 0.68% hits | S. cerevisiae expressing PfHsp40, growth rescue, ATP luminescence; in the data active = growth rescue above about 28%, passing the limit was not always enough;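 note: yeast W303a lacking pdr1 and pdr3 grown in galactose medium; growth measured after three days at 30 °C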
Active calls of the source: *. Shown are actives, neighbours in structure and some others; about 1.7% of the full set was active somewhere.

How did OCC[C@@H]1C[C@@H](O)[C@H](O)[C@]2(CCCc3ccccc3O2)O1 do in these assays?
DUSP3 inh: 52*; MazEF act: 4; 3CLpro inhibitor: -5; BH1578 lux ind: inactive; BJeLR lethal: -9; PfHsp40 yeast: -2

Results for CCNC(=O)C1(C)CCCN1Cc1cccc(C(F)(F)F)c1 (configuration not stated) ?
BH1578 lux ind: 1

Results for CCCCCCCCN1[C@@H](CC(=O)OC)c2cc(F)ccc2S1(=O)=O ?
MazEF act: -1; BH1578 lux ind: inactive; BJeLR lethal: 4; PfHsp40 yeast: -1

Results for COc1ccc(Br)cc1/C=C/c1ccc2cccc(O)c2n1 ?
DUSP3 inh: 57*; MazEF act: -7; 3CLpro inhibitor: 0; BH1578 lux ind: inactive; BJeLR lethal: 6; PfHsp40 yeast: 0

Results for Cc1ccc(C(C)NC(=O)c2cc(C)oc2C)cc1 (configuration not stated) ?
DUSP3 inh: -4; MazEF act: 0; 3CLpro inhibitor: 1; BH1578 lux ind: -1; BJeLR lethal: -7; PfHsp40 yeast: 48*

How did COc1ccc(C(NC(=O)CC(C)C)c2c(O)ccc3ccccc23)cc1 (configuration not stated) do in these assays?
DUSP3 inh: 20; MazEF act: 2; 3CLpro inhibitor: 7; BH1578 lux ind: 0; BJeLR lethal: 4; PfHsp40 yeast: 33*

What do the screens show for `CC(C)(C)N1C(=O)Cc2c1nc(N)c1c(N)nc(N3CCCCC3CO)c(C#N)c21` (configuration not stated)?
DUSP3 inh: 58*; MazEF act: -22; 3CLpro inhibitor: 3; BH1578 lux ind: inactive; BJeLR lethal: 5; PfHsp40 yeast: 0

How did C[C@H](NS(=O)(=O)c1c(Cl)cccc1Cl)C(=O)NNC(=O)COc1ccccc1F do in these assays?
MazEF act: 2; BH1578 lux ind: inactive; PfHsp40 yeast: 50*

How did Cc1c2ccccc2nc2c(F)c(NCCO)c(F)c(F)c12 do in these assays?
DUSP3 inh: -9; MazEF act: 63*; 3CLpro inhibitor: 3; BH1578 lux ind: -1; BJeLR lethal: 8; PfHsp40 yeast: 0

How did CCc1nc2ccc(C(=O)Nc3ccc(C(=O)N(C)C)cc3)cn2c1N(C)CCCc1ccccc1 do in these assays?
BH1578 lux ind: -3

Results for C=CCn1c(=O)c(C(=O)NCc2ccc(Cl)cc2)c(O)c2ccccc21 ?
DUSP3 inh: 35; MazEF act: 24; 3CLpro inhibitor: 2; BH1578 lux ind: -1; BJeLR lethal: -1; PfHsp40 yeast: 1

How did Cc1cc(C)c2nc(C)cc(N/N=C/c3ccc(O)cc3)c2c1 do in these assays?
DUSP3 inh: 11; MazEF act: -10; 3CLpro inhibitor: -40; BH1578 lux ind: 1; BJeLR lethal: 51*; PfHsp40 yeast: -1

How did Cc1nn2c(-c3ccncc3)nnc2c2ccccc12 do in these assays?
DUSP3 inh: 13; MazEF act: 4; 3CLpro inhibitor: 0; BH1578 lux ind: inactive; PfHsp40 yeast: 57*

Results for O=C(O)c1ccc(N/N=C/c2cccc(C(F)(F)F)c2)cc1 ?
DUSP3 inh: -14; MazEF act: 1; 3CLpro inhibitor: 9; BH1578 lux ind: inactive; BJeLR lethal: 4; PfHsp40 yeast: 64*

Results for Cc1cccc(Nc2nc(-c3c(C)nc4ccccn34)cs2)c1 ?
DUSP3 inh: 24; MazEF act: -3; 3CLpro inhibitor: 5; BH1578 lux ind: -1; BJeLR lethal: 15; PfHsp40 yeast: 1

How did CCn1c(O)c(N=NC(=O)CNC(=O)c2cccnc2)c2ccccc21 do in these assays?
MazEF act: -5; BH1578 lux ind: -5

What do the screens show for `O=[N+]([O-])c1ccc(S(=O)(=O)c2cccc(C(F)(F)F)c2)nc1`?
MazEF act: 4; BH1578 lux ind: inactive; BJeLR lethal: 45; PfHsp40 yeast: 42*

How did N/C(=N\OC(=O)CCCc1ccccc1)c1ccccc1Cl do in these assays?
DUSP3 inh: 18; MazEF act: -1; 3CLpro inhibitor: -7; BH1578 lux ind: inactive; BJeLR lethal: 11; PfHsp40 yeast: -2

Results for O=C1CN(C(=O)COC(=O)c2cc(Cl)ccc2[N+](=O)[O-])c2ccccc2N1 ?
MazEF act: 0; BH1578 lux ind: -1

How did O=C1/C(=C/c2ccc3c(c2)OCO3)SC(=S)N1CCC(=O)N(CCO)c1ccccc1 do in these assays?
MazEF act: 77*; BH1578 lux ind: inactive

What do the screens show for `CCC(C)N1C(=O)/C(=C/c2c(NCCCOC(C)C)nc3c(C)cccn3c2=O)SC1=S` (configuration not stated)?
DUSP3 inh: 20; MazEF act: -276; 3CLpro inhibitor: 0; BH1578 lux ind: 0; PfHsp40 yeast: -1

Results for Nc1nc(CCl)nc(Nc2cccc3ccccc23)n1 ?
DUSP3 inh: 1; MazEF act: -4; 3CLpro inhibitor: -4; BH1578 lux ind: -1; BJeLR lethal: 125*

What do the screens show for `O=C(Nc1cc(Cl)cc(Cl)c1)C1CCCC1`?
DUSP3 inh: 33; MazEF act: 6; 3CLpro inhibitor: 0; BH1578 lux ind: 0; BJeLR lethal: 3; PfHsp40 yeast: 70*

Results for Cc1ccc2sc(N(CCCN(C)C)C(=O)c3ccc(S(=O)(=O)N4CCc5ccccc5C4)cc3)nc2c1C ?
MazEF act: -30; BH1578 lux ind: inactive; BJeLR lethal: 6; PfHsp40 yeast: 79*

How did Cc1cc(C)n(CC(=O)NNC(=O)CC(C)c2ccccc2)n1 (configuration not stated) do in these assays?
MazEF act: -9; BH1578 lux ind: 0; PfHsp40 yeast: -1

Results for COc1ccc(C(CNC(=O)c2ccc(OCc3c(C)noc3C)cc2)N2CCCC2)cc1 (configuration not stated) ?
MazEF act: 0; BH1578 lux ind: -7; PfHsp40 yeast: 0

What do the screens show for `COc1ccc(/C=C2\SC(=S)N(CCC(=O)N(CCO)Cc3ccccc3)C2=O)cc1OC`?
DUSP3 inh: 57*; MazEF act: -38; 3CLpro inhibitor: -2; BH1578 lux ind: inactive; BJeLR lethal: 2; PfHsp40 yeast: 1

Results for CC(CSc1n[nH]c(=S)s1)c1ccccc1 (configuration not stated) ?
MazEF act: -1; BH1578 lux ind: -1; PfHsp40 yeast: inconclusive

How did Cc1cc(C)c(S(=O)(=O)N2CCN(C(=O)c3ccc4c(c3)OCO4)CC2)c(C)c1 do in these assays?
DUSP3 inh: 16; MazEF act: 1; 3CLpro inhibitor: 1; BH1578 lux ind: -2; BJeLR lethal: 0; PfHsp40 yeast: 1

Results for O=C(Cc1nnc(NC(=O)Nc2ccccc2)s1)NCc1ccccc1 ?
DUSP3 inh: 58*; MazEF act: -5; 3CLpro inhibitor: 1; BH1578 lux ind: inactive; BJeLR lethal: -3; PfHsp40 yeast: -1

Screens from PubChem BioAssay.
